Experimental data: the supplement of paper PMC10127200
Structures can show the parent of a compound that is named as a salt.

Legend:
Assay in all cases: Euclidean distance of Cell Painting phenotypic profile (signed KS, 77 features) to DMSO centroid (dimensionless distance); 5 or 10 uM (library dependent); higher = stronger phenotypic change vs DMSO (phenoactivity)
Details in all cases: 48 h
[1] = tested on: 786-O
In short: (§1)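 Library compounds were applied at 10 or 5 uM, depending on the library, with 0.1% DMSO final, for 48 h to five cancer lines and a healthy fibroblast line. After staining, cells were imaged confocally at 20X across 9 fields per well, and Harmony extracted 77 features, each scored as a signed Kolmogorov-Smirnov statistic against vehicle wells on the same plate. Phenoactivity is the Euclidean distance between each profile and the median vehicle profile, with profiles first plate-position corrected, correlation-weighted and averaged over replicates at the top dose.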

[2] = tested on: A549
In short: as §1

[3] = tested on: DU145
In short: as §1

[4] = tested on: FB
In short: as §1

[5] = tested on: HEPG2
In short: as §1

[6] = tested on: OVCAR4
In short: as §1

Row | SMILES | Euclidean distance [1] | Euclidean distance [2] | Euclidean distance [3] | Euclidean distance [4] | Euclidean distance [5] | Euclidean distance [6]
1 | CCCCC1C(=O)N(c2ccccc2)N(c2ccccc2)C1=O [Phenylbutazone] | 0.905 | 0.759 | 1.5 | 1.25 | 0.482 | 1
2 | COC(=O)Nc1nc2cc([S+]([O-])c3ccccc3)ccc2[nH]1 (centres undefined) [Oxfendazole] | 1.09 | 0.692 | 1.08 | 0.801 | 1.42 | 1.12
3 | OC(CCN1CCCCC1)(c1ccccc1)C1CC2C=CC1C2 (centres undefined) [Biperiden HCl] | 0.618 | 0.662 | 0.98 | 1.08 | 1.01 | 0.843
4 | Cc1c(Cl)cccc1Nc1ccccc1C(=O)O [Tolfenamic Acid] | 1.28 | 0.83 | 0.762 | 0.742 | 0.5 | 1.19
5 | COc1ccnc(C[S+]([O-])c2nc3cc(-n4cccc4)ccc3[nH]2)c1C (centres undefined) [Ilaprazole] | 1.22 | 1.57 | 1.17 | 1.23 | 0.928 | 1.27
6 | Cn1cc(-c2ccc3nnc(Sc4ccc5ncccc5c4)n3n2)cn1 | 1.56 | 2.02 | 1.64 | 0.87 | 0.766 | 0.987
7 | CCCc1nc2c(C)cc(-c3nc4ccccc4n3C)cc2n1Cc1ccc(-c2ccccc2C(=O)O)cc1 [Telmisartan] | 1.83 | 0.747 | 1.03 | 1.03 | 1.95 | 1.02
8 | COc1cccc(-c2cc(=O)c3ccccc3o2)c1N | 1.16 | 1.4 | 0.841 | 0.911 | 1.94 | 0.844
9 | CCCCCCCCCCCC(=O)O [Lauric Acid] | 1.1 | 0.784 | 1.21 | 1.34 | 0.884 | 0.985
10 | O=c1ccn([C@@H]2O[C@H](COP(=O)(O)OP(=O)(O)OP(=O)(O)O)[C@@H](O)[C@H]2O)c(=O)[nH]1 [UTP. Trisodium Salt] | 1.15 | 0.718 | 0.761 | 0.666 | 1.23 | 0.979
11 | CNC(=O)c1ccc(C)c(-n2c(C)cc(OCc3ccc(F)cc3F)c(Br)c2=O)c1 | 1.33 | 1.29 | 0.844 | 1.55 | 1.94 | 1.07
12 | Cc1c(-c2ccc(-c3ccccc3F)cc2)nc2ccc(F)cc2c1C(=O)O [Brequinar] | 1.61 | 1.46 | 0.974 | 0.698 | 1.44 | 1.45
13 | OCCn1cc(-c2ccc3c(c2)CC/C3=N\O)c(-c2ccncc2)n1 | 1.79 | 0.879 | 1.22 | 1.93 | 0.823 | 1.88
14 | CC[C@@H](C)Nc1cc(C(=O)N[C@H]2C[C@H]3CC[C@@H](C2)N3c2ccc(C(=O)C3CC3)cn2)c(C)cc1C(N)=O | 3.1 | 3.1 | 3.17 | 3.15 | 4.37 | 3.3
15 | CC(C)C[C@H](NC(=O)[C@@H](COC(C)(C)C)NC(=O)[C@H](Cc1ccc(O)cc1)NC(=O)[C@H](CO)NC(=O)[C@H](Cc1c[nH]c2ccccc12)NC(=O)[C@H](Cc1cnc[nH]1)NC(=O)[C@@H]1CCC(=O)N1)C(=O)N[C@@H](CCCNC(=N)N)C(=O)N1CCC[C@H]1C(=O)NNC(N)=O [Goserelin Acetate] | 1.49 | 0.535 | 2.39 | 0.568 | 0.784 | 1.07
16 | C[C@@H]1O[C@@H](OC[C@H]2O[C@@H](Oc3c(-c4ccc(O)c(O)c4)oc4cc(O)cc(O)c4c3=O)[C@H](O)[C@@H](O)[C@@H]2O)[C@H](O)[C@H](O)[C@H]1O [Rutin] | 1.11 | 0.756 | 0.783 | 0.933 | 0.632 | 0.909
17 | CC(C)CC(N)=O [Isovaleramide] | 1.41 | 1.09 | 0.731 | 0.571 | 1.21 | 1.81
18 | Cn1cncc1[C@@](N)(c1ccc(Cl)cc1)c1ccc2c(c1)c(-c1cccc(Cl)c1)cc(=O)n2C [Tipifarnib] | 2.23 | 2.94 | 2.5 | 2.31 | 1.91 | 2.15
19 | N#Cc1cc(-c2n[nH]c(-c3ccncc3)n2)ccn1 [Topiroxostat] | 1.19 | 1.05 | 1.49 | 1.16 | 0.521 | 1.32
20 | CO/N=C(\C(=O)N[C@@H]1C(=O)N2C(C(=O)[O-])=C(C[n+]3cccc4c3CCC4)CS[C@H]12)c1csc(N)n1 [Cefpirome sulfate] | 0.835 | 0.636 | 0.405 | 0.989 | 0.508 | 0.689
21 | CC1(C)S[C@@H]2[C@H](NC(=O)Cc3ccccc3)C(=O)N2[C@H]1C(=O)O [Penicillin G Sodium] | 1.04 | 0.576 | 1.12 | 0.979 | 0.871 | 1.93
22 | O=C(O)C1=CO[C@@H](O[C@@H]2O[C@H](CO)[C@@H](O)[C@H](O)[C@H]2O)[C@@H]2C(CO)=CC[C@H]12 [Geniposidic acid] | 0.817 | 0.758 | 0.684 | 0.819 | 0.985 | 0.756
23 | CCC(=O)OCC(=O)[C@@]1(OC(=O)CC)[C@@H](C)C[C@H]2[C@@H]3CCC4=CC(=O)C=C[C@]4(C)[C@@]3(F)[C@@H](O)C[C@@]21C [Betamethasone Dipropionate] | 1.67 | 2.06 | 2.69 | 2.18 | 0.697 | 1.59
24 | CN1CCC(OC(c2ccccc2)c2ccccc2)CC1 [Diphenylpyraline hydrochloride] | 0.93 | 0.611 | 2.19 | 1.17 | 0.532 | 0.876
